# Measured values from PubChem BioAssay (Tox21).
# “And” between values parts separate entries of the source, which are not always exact repeats. Identical values can stand only once. Records with an inconclusive call do not appear. Entries that show only a call come without a potency. Some compounds were tested as several samples or in several runs, with calls that do not always agree. The source made the active and inactive calls. Calls follow the shape of the dose curve; as a rule, active = well fitted curve in the direction sought with a large enough effect in the repeat runs; inconclusive = weak or mixed curves; inactive = no such curve, though single readings can be large; an effect the other way counts as inactive or inconclusive.
# Experiment: qHTS assay to identify small molecule HDAC inhibitors - cell viability counter screen (AID 1259365); also: nearly all actives have a fitted effect of over 50% in size
# Details: HCT-116 viability, CellTiter-Glo ATP luminescence, 2 h; series mostly up to 92.4 µM
# How it was run: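 Luminescence from CellTiter-Glo, developed 30min at room temperature, reports viability of wild-type HCT-116 cells treated 2hr with compounds at 37 C and 5% CO2 after overnight plating.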
row,SMILES,outcome
1,Cc1noc(NS(=O)(=O)c2ccc(N)cc2)c1C,inactive
2,CC(C)(Oc1ccc(C2CC2(Cl)Cl)cc1)C(=O)O (stereo not drawn),inactive
3,CCCC(CCC)C(=O)O,inactive
4,OC(Cn1cncn1)(Cn1cncn1)c1ccc(F)cc1F,inactive
5,CCCCC1C(=O)N(c2ccccc2)N(c2ccccc2)C1=O,inactive
6,O=c1cc[nH]c(=S)[nH]1,inactive
7,CC(C)[C@@H]1CC[C@@H](C)C[C@H]1O,inactive
8,Cc1cc(=O)n(-c2ccccc2)n1C,inactive
9,NC(=O)c1ccccc1O,inactive
10,NNC(=O)c1ccncc1,inactive
11,CCCNC(=O)NS(=O)(=O)c1ccc(Cl)cc1,inactive
12,NC(N)=O,inactive
13,CCCC(O)C(CC)CO (stereo not drawn),inactive
14,CCCCC(CC)COC(=O)/C=C/c1ccc(OC)cc1 (stereo not drawn),inactive
15,NS(=O)(=O)c1cc(C(=O)O)c(NCc2ccco2)cc1Cl,inactive
16,Nc1ccc(C(=O)O)cc1,inactive
17,O=C(O)CCCCC(=O)O,inactive
18,CCCN(CCC)S(=O)(=O)c1ccc(C(=O)O)cc1,inactive

row,SMILES,outcome
1,NC(N)=NC(=O)c1nc(Cl)c(N)nc1N,inactive
2,Cc1ccc(O)cc1,inactive
3,NC(=O)c1cnccn1,inactive
4,C1N2CN3CN1CN(C2)C3,inactive
5,C[C@]12C=CC(=O)C=C1CC[C@@H]1[C@@H]2[C@@H](O)C[C@@]2(C)[C@H]1CC[C@]2(O)C(=O)CO,inactive
6,Nc1ccn([C@H]2CC[C@@H](CO)O2)c(=O)n1,inactive
7,CC1(C)[C@@H]2CC[C@@]1(C)C(=O)C2,inactive
8,O=C(c1ccccc1)c1ccccc1,inactive
9,Nc1ccc(O)c(C(=O)O)c1,inactive
10,COc1ccc2[nH]cc(CCNC(C)=O)c2c1,inactive
11,Cc1ccc(S(=O)(=O)NC(=O)NN2CCCCCC2)cc1,inactive
12,Cc1ccc(C)c(OCCCC(C)(C)C(=O)O)c1,inactive
13,Nc1ccc(S(=O)(=O)c2ccc(N)cc2)cc1,inactive
14,Oc1ccc(/C=C/c2cc(O)cc(O)c2)cc1,inactive
15,CC(=O)Nc1nnc(S(N)(=O)=O)s1,inactive
16,CC(=O)NS(=O)(=O)c1ccc(N)cc1,inactive
17,Cn1cc[nH]c1=S,inactive
18,O=c1ccc2ccccc2o1,inactive

# Experiment: qHTS assay to identify small molecule agonists of the sonic hedgehog signaling (Shh) pathway - cell viability counter screen (AID 1259366); also: nearly all actives have a fitted effect of over 50% in size; also: potency is read from the fitted curve at half-maximal effect
# Details: NIH/3T3 Gli1-Luc viability, CellTiter-Fluor, 24 h; series mostly up to 92.4 µM
# How it was run: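 Cytotoxicity counter screen run in the same wells as the Shh reporter assay. NIH/3T3 cells carrying a Gli1 response element–driven luciferase were treated with DMSO-dissolved compounds for 24hr, and live-cell protease activity was measured with CellTiter-Fluor.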
row,SMILES,Potency
1,Cc1noc(NS(=O)(=O)c2ccc(N)cc2)c1C,inactive
2,CC(C)(Oc1ccc(C2CC2(Cl)Cl)cc1)C(=O)O (stereo not drawn),inactive
3,CCCC(CCC)C(=O)O,inactive
4,OC(Cn1cncn1)(Cn1cncn1)c1ccc(F)cc1F,inactive
5,CCCCC1C(=O)N(c2ccccc2)N(c2ccccc2)C1=O,inactive
6,O=c1cc[nH]c(=S)[nH]1,inactive
7,CC(C)[C@@H]1CC[C@@H](C)C[C@H]1O,inactive
8,Cc1cc(=O)n(-c2ccccc2)n1C,inactive
9,NC(=O)c1ccccc1O,inactive
10,NNC(=O)c1ccncc1,inactive
11,CCCNC(=O)NS(=O)(=O)c1ccc(Cl)cc1,inactive
12,NC(N)=O,23 µM (active) and inactive
13,CCCC(O)C(CC)CO (stereo not drawn),inactive
14,CCCCC(CC)COC(=O)/C=C/c1ccc(OC)cc1 (stereo not drawn),inactive
15,NS(=O)(=O)c1cc(C(=O)O)c(NCc2ccco2)cc1Cl,inactive
16,Nc1ccc(C(=O)O)cc1,inactive
17,O=C(O)CCCCC(=O)O,inactive
18,CCCN(CCC)S(=O)(=O)c1ccc(C(=O)O)cc1,inactive

row,SMILES,Potency
1,NC(N)=NC(=O)c1nc(Cl)c(N)nc1N,inactive
2,Cc1ccc(O)cc1,inactive
3,NC(=O)c1cnccn1,inactive
4,C1N2CN3CN1CN(C2)C3,inactive
5,C[C@]12C=CC(=O)C=C1CC[C@@H]1[C@@H]2[C@@H](O)C[C@@]2(C)[C@H]1CC[C@]2(O)C(=O)CO,inactive
6,Nc1ccn([C@H]2CC[C@@H](CO)O2)c(=O)n1,inactive
7,CC1(C)[C@@H]2CC[C@@]1(C)C(=O)C2,inactive
8,O=C(c1ccccc1)c1ccccc1,inactive
9,Nc1ccc(O)c(C(=O)O)c1,inactive
10,COc1ccc2[nH]cc(CCNC(C)=O)c2c1,inactive
11,Cc1ccc(S(=O)(=O)NC(=O)NN2CCCCCC2)cc1,inactive
12,Cc1ccc(C)c(OCCCC(C)(C)C(=O)O)c1,inactive
13,Nc1ccc(S(=O)(=O)c2ccc(N)cc2)cc1,inactive
14,Oc1ccc(/C=C/c2cc(O)cc(O)c2)cc1,21.9 µM (active) and 24.3 µM (active)
15,CC(=O)Nc1nnc(S(N)(=O)=O)s1,inactive
16,CC(=O)NS(=O)(=O)c1ccc(N)cc1,inactive
17,Cn1cc[nH]c1=S,inactive
18,O=c1ccc2ccccc2o1,inactive

# Experiment: qHTS assay to identify small molecule antagonists of the sonic hedgehog signaling (Shh) pathway - cell viability counter screen (AID 1259367); also: nearly all actives have a fitted effect of over 55% in size; also: potency is read from the fitted curve at half-maximal effect
# Details: NIH/3T3 Gli1-Luc viability, CellTiter-Fluor, 24 h; series mostly up to 92.4 µM
# How it was run: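 Cytotoxicity was assessed in parallel with Shh reporter activity by measuring live-cell protease fluorescence (CellTiter-Fluor) in NIH/3T3 cells stably carrying Gli1-Luc, treated with compound under conditioned medium stimulation for 23 hr plus 1 hr reagent incubation.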
row,SMILES,Potency
1,Cc1noc(NS(=O)(=O)c2ccc(N)cc2)c1C,inactive
2,CC(C)(Oc1ccc(C2CC2(Cl)Cl)cc1)C(=O)O (stereo not drawn),inactive
3,CCCC(CCC)C(=O)O,inactive
4,OC(Cn1cncn1)(Cn1cncn1)c1ccc(F)cc1F,inactive
5,CCCCC1C(=O)N(c2ccccc2)N(c2ccccc2)C1=O,inactive
6,O=c1cc[nH]c(=S)[nH]1,inactive
7,CC(C)[C@@H]1CC[C@@H](C)C[C@H]1O,inactive
8,Cc1cc(=O)n(-c2ccccc2)n1C,inactive
9,NC(=O)c1ccccc1O,inactive
10,NNC(=O)c1ccncc1,inactive
11,CCCNC(=O)NS(=O)(=O)c1ccc(Cl)cc1,inactive
12,NC(N)=O,16.3 µM (active) and inactive
13,CCCC(O)C(CC)CO (stereo not drawn),inactive
14,CCCCC(CC)COC(=O)/C=C/c1ccc(OC)cc1 (stereo not drawn),inactive
15,NS(=O)(=O)c1cc(C(=O)O)c(NCc2ccco2)cc1Cl,inactive
16,Nc1ccc(C(=O)O)cc1,inactive
17,O=C(O)CCCCC(=O)O,inactive
18,CCCN(CCC)S(=O)(=O)c1ccc(C(=O)O)cc1,inactive

row,SMILES,Potency
1,NC(N)=NC(=O)c1nc(Cl)c(N)nc1N,inactive
2,Cc1ccc(O)cc1,inactive
3,NC(=O)c1cnccn1,inactive
4,C1N2CN3CN1CN(C2)C3,inactive
5,C[C@]12C=CC(=O)C=C1CC[C@@H]1[C@@H]2[C@@H](O)C[C@@]2(C)[C@H]1CC[C@]2(O)C(=O)CO,inactive
6,Nc1ccn([C@H]2CC[C@@H](CO)O2)c(=O)n1,inactive
7,CC1(C)[C@@H]2CC[C@@]1(C)C(=O)C2,inactive
8,O=C(c1ccccc1)c1ccccc1,inactive
9,Nc1ccc(O)c(C(=O)O)c1,inactive
10,COc1ccc2[nH]cc(CCNC(C)=O)c2c1,inactive
11,Cc1ccc(S(=O)(=O)NC(=O)NN2CCCCCC2)cc1,inactive
12,Cc1ccc(C)c(OCCCC(C)(C)C(=O)O)c1,inactive
13,Nc1ccc(S(=O)(=O)c2ccc(N)cc2)cc1,inactive
14,Oc1ccc(/C=C/c2cc(O)cc(O)c2)cc1,30.9 µM (active) and 27.3 µM (active)
15,CC(=O)Nc1nnc(S(N)(=O)=O)s1,inactive
16,CC(=O)NS(=O)(=O)c1ccc(N)cc1,inactive
17,Cn1cc[nH]c1=S,inactive
18,O=c1ccc2ccccc2o1,inactive
